HEK cytotox – cytotoxic compounds in HEK 293 cells; actives 6.6% (n = 94,000); Potency, µM (highest dose often 115 µM), inactives show at the top dose activity change, negative = cytotoxicity, hits mostly inhibitors; HEK 293 viability, ATP luminescence (CellTiter-Glo), 48-72 h; further: on the % scale 0 is the no-effect control and ±100 the full control effect; nearly all actives have a fitted effect of over 60% in size
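Viability of HEK 293 cells, plated at 250 cells/well, was judged by cellular ATP after compound treatment for 48 or 72 hr. Luminescence was imaged 10 min after CellTiter-Glo addition at room temperature.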
hNpr1 antagonist – antagonists of human natriuretic peptide receptor Npr1 | P16066 | HEK293 hNpr1 GloSensor cGMP, ANP-stimulated luminescence | Potency, µM (series often up to 46.3 µM), inactives show top-dose activity change, negative = inhibition, actives largely listed as inhibitors | actives 1.6% (n = 76,000) | AID 1347048; calls by dose curve; further: on the % scale 0 is the no-effect control and ±100 the full control effect; nearly all actives have a fitted effect of over 60% in size
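Compound pre-incubated 30 min at room temperature on GloSensor-loaded HEK293 cells stably carrying hNpr1 and the pGS-40F cGMP biosensor. Stimulation uses hNppA at 0.1 nM final; luminescence is taken at baseline and 20 min post-agonist.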
FLuc inh-1 – blocks purified firefly luciferase enzyme activity; P08659; purified P. pyralis luciferase, luminescence, biochemical; Potency, µM (series often up to 115 µM), actives largely listed as inhibitors; actives 2.5% (n = 76,000); further: on the % scale 0 is the no-effect control and ±100 the full control effect; nearly all actives have a fitted effect of over 65% in size
Target sequence (P08659 whole entry, looked up): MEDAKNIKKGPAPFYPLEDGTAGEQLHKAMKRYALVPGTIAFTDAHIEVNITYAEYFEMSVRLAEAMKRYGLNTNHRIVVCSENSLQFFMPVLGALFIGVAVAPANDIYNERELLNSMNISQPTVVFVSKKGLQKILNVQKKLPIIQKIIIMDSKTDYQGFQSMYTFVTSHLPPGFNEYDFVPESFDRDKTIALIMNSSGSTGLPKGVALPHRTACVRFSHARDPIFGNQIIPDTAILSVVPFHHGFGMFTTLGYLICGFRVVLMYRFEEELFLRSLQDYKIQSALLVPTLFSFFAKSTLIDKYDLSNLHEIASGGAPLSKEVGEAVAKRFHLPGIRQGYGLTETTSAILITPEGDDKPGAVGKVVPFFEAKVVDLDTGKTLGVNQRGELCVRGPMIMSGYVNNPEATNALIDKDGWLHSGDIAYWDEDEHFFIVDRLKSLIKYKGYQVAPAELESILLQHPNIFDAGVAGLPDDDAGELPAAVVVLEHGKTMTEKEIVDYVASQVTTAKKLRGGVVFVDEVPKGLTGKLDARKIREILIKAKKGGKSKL
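Biochemical qHTS: compound (6-point titration) added to 10uM D-luciferin plus 10uM ATP in Tris acetate pH 7.5 buffer with Mg, Tween-20 and BSA, then purified enzyme at 10nM; light output imaged.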
NIH3T3 tox – kills NIH 3T3 cells. NIH 3T3 viability, CellTiter-Glo ATP luminescence, 48-72 h. Potency, µM (series often up to 96.7 µM), inactives show at the top dose activity change, negative = cytotoxicity, actives largely listed as inhibitors. actives 4.3% (n = 94,000). AID 1345082; further: on the % scale 0 is the no-effect control and ±100 the full control effect; nearly all actives have a fitted effect of over 55% in size
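Luminescent ATP readout (CellTiter-Glo, 10 min RT) after 48 or 72 hr compound exposure of NIH 3T3 cells seeded at 400 cells/well in 1536-well format; quantitative HTS.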
FLuc SDR no ATP – stabilizes firefly luciferase without ATP. Potency, µM (titrated, usually from 32.7 µM), inactives show at the top dose activation (signal gain), most hits filed as activators. shares compounds with FLuc inh-1. AID 1963318. Purified FLuc-C-HiBiT, Nano-Glo HiBiT luminescence, no ATP. actives 7.8% (n = 1,300); further: nearly all actives have a fitted effect of over 55% in size
FLuc SDR ATP – stabilizes firefly luciferase with ATP present; shares compounds with FLuc inh-1; purified FLuc-C-HiBiT + ATP, HiBiT complementation luminescence; Potency, µM (top dose mostly 32.7 µM), for inactives: at the top dose activation (gain of signal), actives largely listed as activators; actives 8.7% (n = 1,300);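 further: signal reports ligand binding via conformational change of the enzyme rather than luciferase catalysis; % of control where 0% means no effect; nearly all actives have a fitted effect of over 55% in size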
FLuc inh-2 – firefly luciferase enzyme inhibition; shares compounds with FLuc inh-1; purified FLuc-C-HiBiT enzyme, luciferin luminescence; Potency, µM (highest dose often 32.7 µM), inactives show at the highest dose activity change, negative = inhibition, actives largely listed as inhibitors; actives 42% (n = 1,300); AID 1963320; further: on the % scale 0 is the no-effect control and ±100 the full control effect; nearly all actives have a fitted effect of over 70% in size
Numbers without * were called inactive; i = inactive; ? = inconclusive; nt = not tested or not shown; ! = not confirmed by another sample; [ ] = another dose, or the depositor's remark. Only some compounds are listed: those with a hit (about 11% of all), similar ones and a draw of the others. Unless noted, the call rests on the fitted dose curve; in most records, active means well fitted curve in the direction sought with a large enough effect; inconclusive means small, poorly fitted or top-dose-only effect, or another doubt; inactive means no such curve, though single readings can be large; an effect the other way counts as inactive or inconclusive. Potency means the concentration at half of the fitted maximal effect.

SMILES	HEK cytotox	hNpr1 antagonist	FLuc inh-1	NIH3T3 tox	FLuc SDR no ATP	FLuc SDR ATP	FLuc inh-2
CN(c1ccccc1)c1ccc2ncn(C3CC3)c(=O)c2n1	?	15.8µM*	1.26µM*	?	18µM*	7.15µM*	5.68µM*
COc1ccc(NC(=O)C2CCN(C(=O)c3ncn4c3COC(c3ccccc3)C4)CC2)cc1Cl (centres undefined)	1.2%	?	1.26µM*	1.0%	14.8%	0.624µM*	0.881µM*
O=C1c2c(nc(CNCC3CC3)n2Cc2ccccc2)NCCN1Cc1ccccc1	?	0.3%[70.6 µM]	i	?	nt	nt	nt
CC1(Cc2ccc3c(c2)OCO3)CCCN(C(=O)c2ccc3ncsc3c2)C1 (centres undefined)	44.7µM*	-22.7%	7.94µM*	-18.6%	?	17.7%	?
CCC(=O)NCCC1CCN(C(=O)Nc2ccc(C)c(F)c2)CC1	9.3%	-3.2%	11.2µM*	-3.4%	?	?	?
CN(C)[C@H]1CCCCN(C(=O)CCc2ccc(-c3ccc(Cl)cc3)[nH]2)C1	?	-9.2%	i	?	nt	nt	nt
COc1ccccc1NC(=O)O[C@H]1COCCN(c2nc3ccccc3s2)C1	?	-7.8%[70.6 µM]	i	?	nt	nt	nt
O=C(NCc1ccoc1)c1ccc2nc(-c3ccc(F)cc3)cn2c1	?	-6.1%	5.62µM*	?	20.3%	15.2%	?
CCOc1ccc(-c2cc(CCCC(=O)NCCc3ccc(SC)cc3)no2)cc1	nt	nt	nt	nt	15.3%	?	3.13µM*
COc1ccc(C(=O)COC(=O)CCCC(=O)Nc2ccc(C(C)=O)cc2)cc1	nt	nt	nt	nt	28.6%	18.7%	?
CSc1ccc(C(=O)Nc2ccc(-c3nc4ccccc4s3)c(O)c2)cc1	nt	nt	nt	nt	10.5%	10.8%	-2.5%
Cc1ccc(NC(=O)c2oc3ccc4c(c3c2C)C(=O)CC(C)(C)O4)c(C)c1	nt	nt	nt	nt	20.0%	?	?
COc1ccccc1C(=O)Nc1onc2c1CCCC2	nt	nt	nt	nt	13.7%	?	9.89µM*
CC(=O)c1cccc(NC(=O)c2nc3ccccc3n(C)c2=O)c1	nt	nt	nt	nt	4.42µM*	?	3.13µM*
CSCc1nc(-c2ccncc2)nn1Cc1ccc2c(c1)OCO2	?	11.2µM*	4.47µM*	?	9.7%	18.9%	-12.9%
COc1ccc(Cl)cc1S(=O)(=O)N1CCC2(CCCNC2)C1 (centres undefined)	?	6.6%	i	-11.7%	nt	nt	nt
CCC(=O)NCCC1CCN(C(=O)Nc2ccccc2F)CC1	0.2%	-0.7%	i	-0.4%	nt	nt	nt
CCOC(=O)N1CCc2c(sc(NCc3cccc(F)c3)c2C(=O)Nc2ccc(OC)cc2OC)C1	nt	nt	nt	nt	4.2%	?	2.48µM*
COc1ccc(C2Cn3cnc(C(=O)N4CCC(C(=O)Nc5ccc(F)c(F)c5)CC4)c3CO2)cc1 (centres undefined)	-2.4%	-12.0%	i	-4.9%	nt	nt	nt
COc1cccc(CN2C(=O)OC3(CCN(Cc4ccc5c(c4)CCO5)CC3)C2(C)c2cccnc2)c1 (centres undefined)	?	1.9%	i	?	nt	nt	nt
Cc1nc(CCNC(=O)C2CC2)no1	5.7%	2.8%	i	0.8%	nt	nt	nt
CO[C@H]1[C@H](NC(=O)c2cc(C)nn2C)c2ccccc2C12CCNCC2	0.8%	2.8%	i	0.4%	nt	nt	nt
CCc1cccc(NC(=O)c2ccc3c(c2)N(CC)C2CCCCN2C3=O)c1 (centres undefined)	?	0.0%	i	?	nt	nt	nt
O=[N+]([O-])c1cccc(-c2noc([C@@H]3Cc4nc[nH]c4CN3)n2)c1	?	1.6%[70.6 µM]	44.7µM*!	-28.1%[174 µM]	nt	nt	nt
CC(=O)N1CCC2(CC1)OC(=O)N(Cc1ccc(O)cc1)C2(C)c1ccccc1 (centres undefined)	-5.9%[172 µM]	-1.9%[70.6 µM]	i	?	nt	nt	nt
SMILES	HEK cytotox	hNpr1 antagonist	FLuc inh-1	NIH3T3 tox	FLuc SDR no ATP	FLuc SDR ATP	FLuc inh-2
COc1ccc(C(=O)N2CCC3(CC2)N=C(c2ccc(C)cc2)NO3)cc1	?	-28.2%	?	-6.8%	nt	nt	nt
C=CCCC(=O)N1C[C@@H](C(=O)OCC)[C@@H]2Oc3c(C)cccc3[C@@H]21	-15.9%	nt	nt	?	nt	nt	nt
Cc1nc(C2CC23CCN(S(C)(=O)=O)CC3)no1 (centres undefined)	-2.6%	nt	nt	?	nt	nt	nt
CSc1ccc(-c2nc3c([nH]2)CC(C)(C)CNC3=O)cc1	?	-22.8%	12.6µM*	-24.2%	31.5%	17.3%	?
CC1=C[C@@H](CNC(=O)c2ccc(F)cc2)[C@H](C(C)C)C[C@H]1Cc1nnc(-c2ccncc2)o1	35.5µM*	?	i	?	nt	nt	nt
Cc1ccncc1C(=O)N1CC[C@H](n2c(=O)n(C)c3cccnc32)C1	-18.3%	nt	nt	-12.6%	nt	nt	nt
COc1ccc(C(=O)NC2CCCN(c3cc(-c4ccc(F)cc4)[nH]n3)C2)cc1 (centres undefined)	?	-12.0%	?	?	nt	nt	nt
CCOc1ccc(/C=C/c2nc3ccccc3n2S(=O)(=O)c2cccc(Cl)c2)cc1	nt	nt	nt	nt	3.13µM*	?	0.394µM*
O=C(c1nc2cccnc2n(C2CCCC2)c1=O)N1CCN([S+](=O)([O-])c2cccs2)CC1	?	nt	nt	-22.1%	nt	nt	nt
COc1ccccc1CNC(=O)c1ccc2nc(N3CCCCC3)sc2c1	nt	nt	nt	nt	14.8%	11.6%	-13.5%
CSc1ccc(/C=C/c2nc3ccccc3n2S(=O)(=O)c2ccc(F)c(C)c2)cc1	nt	nt	nt	nt	4.95µM*	?	0.7µM*
O=C(Cc1c[nH]c2ccccc12)N1CCC(N2C(=O)C(O)C23CCCCC3)CC1 (centres undefined)	-11.5%	4.7%	i	i	nt	nt	nt
O=C(NC1CC1)c1ccccc1OC1CN(Cc2cccc(F)c2)C1	?	-7.9%	i	-27.9%	nt	nt	nt
O=C(Nc1ccc(F)c(F)c1)C1CCN(C(=O)c2ncn3c2COC(c2ccc(F)cc2)C3)CC1 (centres undefined)	?	-13.6%	14.1µM*	-8.6%	12.4%	?	?
CN(C)C(=O)C1CCN(Cc2ccccc2-c2ccccc2F)CC1	-4.8%	nt	nt	?	nt	nt	nt
CN1CC(=O)N(C2CNC2)Cc2c(NCC3CC3)ncnc21	4.1%[172 µM]	nt	nt	0.1%[138 µM]	nt	nt	nt
C[S+](=O)([O-])N1CC2(Cc3ccccc31)CN(C(=O)Nc1ccc(Cl)cc1)C2	-26.7%	nt	nt	?	nt	nt	nt
COc1ccc(CNC(=O)[C@@H]2CCC[C@@H](NCc3ccc(C(F)(F)F)cc3)CN(C)C(=O)C2)cc1	?	?	i	?	nt	nt	nt
CC1=C[C@@H](CN2CCC(O)CC2)[C@H](C(C)C)C[C@H]1Cc1nnc(-c2ccncc2)o1	?	3.5%[70.6 µM]	i	?	nt	nt	nt
CN(C)[S+](=O)([O-])c1ccc2c(c1)OCCN(Cc1cccc(F)c1F)C2	?	-1.9%[70.6 µM]	i	?	nt	nt	nt
O=C(NCc1ccccc1Cl)c1ccc2nnc(C3CCOCC3)n2c1	-2.0%	nt	nt	-37.7%	nt	nt	nt
